{
  "source": "PubChem BioAssay (NCATS)",
  "note": "Records with an inconclusive call do not appear. Active and inactive are the calls of the source. Calls come from the whole dose curve; as a rule, active = well fitted cell-killing curve with a large enough effect; inconclusive = small, poorly fitted or top-dose-only effect, or effect the other way; inactive = no such curve, though single readings can be large or run the other way. Potency is the fitted concentration of half-maximal effect.",
  "data": [
    {"assay": "Quantitative High-Throughput drug screen in 47 multiple myeloma cell lines against the NCATS MIPE library collection: KMS11_JCRBsus cell viability assay (AID 1919873); note: nearly all actives have a fitted effect of over 50% in size;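 for viability (% of control): 100% = DMSO-only wells and 0% = media-only wells without cells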", "conditions": "KMS11 myeloma viability, CellTiter-Glo ATP luminescence, 48 h; series mostly up to 45.8 µM; viability (% of control): at the top concentration", "how_it_was_run": "(§1)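 500 cells/well; MIPE 4.0 drugs pin-transferred; 48 h, 37C, 5% CO2. CellTiter-Glo, 5 min RT, luminescence. Controls: DMSO 100%, media 0%.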", "values": [
      {"smiles": "CCCC(CCC)C(=O)O", "viability (% of control)": "97% (inactive)"},
      {"smiles": "Cc1cn[nH]c1", "Potency": "0.166 µM (active)"},
      {"smiles": "N#CC[C@H](C1CCCC1)n1cc(-c2ncnc3[nH]ccc23)cn1", "Potency": "20.9 µM (active)"},
      {"smiles": "COc1ccc(C2=N[C@H](c3ccc(Cl)cc3)[C@H](c3ccc(Cl)cc3)N2C(=O)N2CCNC(=O)C2)c(OC(C)C)c1", "Potency": "16.6 µM (active)"},
      {"smiles": "CCOc1cc(C=C2C(=O)N(c3ccccc3)N=C2C)cc(Cl)c1OCC(=O)OC", "viability (% of control)": "103% (inactive)"},
      {"smiles": "CC(c1cc2ccccc2s1)N(O)C(N)=O", "note": "(stereo not given)", "viability (% of control)": "106% (inactive)"},
      {"smiles": "CCOC(=O)C1=C[C@]2(CC)CCCN3CCc4c(n1c1ccccc41)[C@@H]32", "Potency": "8.33 µM (active)"},
      {"smiles": "CCN(c1ccccc1)c1cc(NC)[n+](C)c(C)n1", "viability (% of control)": "109% (inactive)"},
      {"smiles": "COc1ccc(-c2c(-c3ccc(O)cc3O)n[nH]c2C)cc1", "Potency": "48.1 µM (active)"},
      {"smiles": "NCCc1ccc(O)c(O)c1", "Potency": "9.35 µM (active)"},
      {"smiles": "COc1ccc(-c2ccc3c(N4CCOCC4)nc(N4C[C@@H](C)O[C@@H](C)C4)nc3n2)cc1CO", "Potency": "0.059 µM (active)"},
      {"smiles": "O=c1n(CCCN2CCN(c3cccc(Cl)c3)CC2)nc2ccccn12", "viability (% of control)": "101% (inactive)"},
      {"smiles": "O=C(C=Cc1ccc(/C=C/C(=O)Nc2ccc(C3=NCCN3)cc2)cc1)Nc1ccc(C2=NCCN2)cc1", "viability (% of control)": "122% (inactive)"},
      {"smiles": "OC(CN1CCC(Cc2ccc(F)cc2)CC1)c1ccc(Cl)cc1", "note": "(stereo not given)", "viability (% of control)": "102% (inactive)"},
      {"smiles": "Oc1ccc(C2CNCCc3c2cc(O)c(O)c3Cl)cc1", "note": "(stereo not given)", "viability (% of control)": "92.9% (inactive)"},
      {"smiles": "COc1ccc([C@@H]2CC(=O)c3c(O)cc(O[C@@H]4O[C@H](CO[C@@H]5O[C@@H](C)[C@H](O)[C@@H](O)[C@@H]5O)[C@@H](O)[C@H](O)[C@@H]4O)cc3O2)cc1O", "viability (% of control)": "131% (inactive)"},
      {"smiles": "CCOc1ccc(Cc2cc([C@@H]3O[C@H](CO)[C@@H](O)[C@H](O)[C@@H]3O)ccc2Cl)cc1", "viability (% of control)": "86.5% (inactive)"},
      {"smiles": "N[C@@H]1CONC1=O", "viability (% of control)": "105% (inactive)"},
      {"smiles": "COc1cc2nccc(Oc3ccc(NC(=O)NC4CC4)c(Cl)c3)c2cc1C(N)=O", "Potency": "20.9 µM (active)"},
      {"smiles": "Cc1[nH]c(=O)c(C#N)cc1-c1ccncc1", "viability (% of control)": "87.5% (inactive)"},
      {"smiles": "Nc1nccc(-c2ccc3noc(-c4ccc(Cl)cc4)c3c2)n1", "viability (% of control)": "117% (inactive)"},
      {"smiles": "CCCc1nc2c(C)cc(-c3nc4ccccc4n3C)cc2n1Cc1ccc(-c2ccccc2C(=O)O)cc1", "viability (% of control)": "97.1% (inactive)"},
      {"smiles": "COc1ccc(CC2=NN3C([C@@H](CCc4ccccc4)[C@@H](C)O)=NC(C)C3C(=O)N2)cc1OC", "note": "(stereo not given in full)", "viability (% of control)": "97.3% (inactive)"},
      {"smiles": "NC(=O)C1CCCc2c1[nH]c1ccc(Cl)cc21", "note": "(stereo not given)", "viability (% of control)": "98.6% (inactive)"},
      {"smiles": "Nc1nc2[nH]cc(CCc3ccc(C(=O)N[C@@H](CCC(=O)O)C(=O)O)cc3)c2c(=O)[nH]1", "Potency": "0.59 µM (active)"},
      {"smiles": "Nc1nc2c(ncn2COCCO)c(=O)[nH]1", "viability (% of control)": "83.6% (inactive)"},
      {"smiles": "CCN(CC)CCCC(C)Nc1nc(C)cc(Nc2ccc3nc(C)cc(N)c3c2)n1", "note": "(stereo not given)", "viability (% of control)": "84.6% (inactive)"},
      {"smiles": "Cc1ccccc1C(OCCN(C)C)c1ccccc1", "note": "(stereo not given)", "viability (% of control)": "92.8% (inactive)"},
      {"smiles": "Cc1cnc(NC(=O)C2=C(O)c3ccccc3S(=O)(=O)N2C)s1", "viability (% of control)": "103% (inactive)"},
      {"smiles": "CCCn1c(=O)c2[nH]c(C34CC5CC3C[C@@H](C5)C4)nc2n(CCC)c1=O", "viability (% of control)": "98.4% (inactive)"},
      {"smiles": "CC(=O)Oc1ccccc1C(=O)O", "Potency": "10.5 µM (active)"},
      {"smiles": "Cc1cc2c(C(C)C)c(O)c(O)c(C=O)c2c(O)c1-c1c(C)cc2c(C(C)C)c(O)c(O)c(C=O)c2c1O", "Potency": "5.9 µM (active)"},
      {"smiles": "COc1cc2c(cc1OC)CN(CCc1ccc(NC(=O)c3cccc4c(=O)c5cccc(OC)c5[nH]c34)cc1)CC2", "viability (% of control)": "81.8% (inactive)"}
    ]},
    {"assay": "Quantitative High-Throughput drug screen in 47 multiple myeloma cell lines against the NCATS MIPE library collection: KMS28BM_JCRB cell viability assay (AID 1919874); note: nearly all actives have a fitted effect of over 35% in size", "conditions": "CellTiter-Glo ATP, 48 h; series mostly up to 45.8 µM; viability, % of control: at the top concentration", "how_it_was_run": "as §1", "values": [
      {"smiles": "Cc1cn[nH]c1", "Potency": "0.0469 µM (active)"},
      {"smiles": "CCOc1cc(C=C2C(=O)N(c3ccccc3)N=C2C)cc(Cl)c1OCC(=O)OC", "viability, % of control": "99.7% (inactive)"},
      {"smiles": "CCOC(=O)C1=C[C@]2(CC)CCCN3CCc4c(n1c1ccccc41)[C@@H]32", "Potency": "8.33 µM (active)"},
      {"smiles": "COc1ccc(-c2ccc3c(N4CCOCC4)nc(N4C[C@@H](C)O[C@@H](C)C4)nc3n2)cc1CO", "Potency": "1.32 µM (active)"},
      {"smiles": "O=C(C=Cc1ccc(/C=C/C(=O)Nc2ccc(C3=NCCN3)cc2)cc1)Nc1ccc(C2=NCCN2)cc1", "viability, % of control": "116% (inactive)"},
      {"smiles": "Oc1ccc(C2CNCCc3c2cc(O)c(O)c3Cl)cc1", "note": "(stereo not given)", "viability, % of control": "86.7% (inactive)"},
      {"smiles": "CCOc1ccc(Cc2cc([C@@H]3O[C@H](CO)[C@@H](O)[C@H](O)[C@@H]3O)ccc2Cl)cc1", "viability, % of control": "104% (inactive)"},
      {"smiles": "COc1cc2nccc(Oc3ccc(NC(=O)NC4CC4)c(Cl)c3)c2cc1C(N)=O", "Potency": "16.6 µM (active)"},
      {"smiles": "Cc1[nH]c(=O)c(C#N)cc1-c1ccncc1", "Potency": "11.8 µM (active)"},
      {"smiles": "Nc1nccc(-c2ccc3noc(-c4ccc(Cl)cc4)c3c2)n1", "viability, % of control": "140% (inactive)"},
      {"smiles": "COc1ccc(CC2=NN3C([C@@H](CCc4ccccc4)[C@@H](C)O)=NC(C)C3C(=O)N2)cc1OC", "note": "(stereo not given in full)", "viability, % of control": "117% (inactive)"},
      {"smiles": "CCN(CC)CCCC(C)Nc1nc(C)cc(Nc2ccc3nc(C)cc(N)c3c2)n1", "note": "(stereo not given)", "viability, % of control": "112% (inactive)"},
      {"smiles": "Cc1ccccc1C(OCCN(C)C)c1ccccc1", "note": "(stereo not given)", "Potency": "7.43 µM (active)"},
      {"smiles": "Cc1cnc(NC(=O)C2=C(O)c3ccccc3S(=O)(=O)N2C)s1", "viability, % of control": "114% (inactive)"},
      {"smiles": "CCCn1c(=O)c2[nH]c(C34CC5CC3C[C@@H](C5)C4)nc2n(CCC)c1=O", "viability, % of control": "124% (inactive)"},
      {"smiles": "Cc1cc2c(C(C)C)c(O)c(O)c(C=O)c2c(O)c1-c1c(C)cc2c(C(C)C)c(O)c(O)c(C=O)c2c1O", "Potency": "10.5 µM (active)"},
      {"smiles": "COc1cc2c(cc1OC)CN(CCc1ccc(NC(=O)c3cccc4c(=O)c5cccc(OC)c5[nH]c34)cc1)CC2", "viability, % of control": "101% (inactive)"}
    ]}
  ]
}
